Test results reported in article PMC5540273 (PLoS ONE, 2017).

Test system: CSK
Details: concentration: 1 μM, replicates: in singlicate; n = 1
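Note: KINOMEscan kinase panel screen.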

| Compound | %Inh [%] |
| --- | --- |
| O=C(Nc1n[nH]c2nc(-c3ccccc3O)ccc12)C1CC1 [SB-711880] | 0 |
| CN(c1ccc(NC(=O)N2CCN(CCCN3CCOCC3)CC2)cc1)c1ccnc(Nc2ccc(CS(C)(=O)=O)cc2)n1.Cl [GW830899] | 24 |
| CCOc1nccc(-c2c(-c3ccc(F)cc3)ncn2C2CCNCC2)n1 [SB-249175] | 0 |
| O=C(Nc1n[nH]c2nc(-c3cccc(O)c3)ccc12)C1CC1 [SB-711805] | 100 |
| Cc1ccc(NC(=O)c2ccnc(N3CCCCC3)c2)cc1-c1ccc(C(=O)NCC2CC2)cc1 [GW775610] | 0 |
| Cc1cccc(Nc2nc(NCCN)ncc2C(N)=O)c1 [GSK1292139] | 22 |
| CN(c1ccc(F)c(NC(=O)c2cccc(OC(C)(C)C#N)c2Cl)c1)c1ccc2nc(NC(=O)C3CC3)sc2n1 | 16 |
| Cc1ccc(NC(=O)c2ccc(Cl)c(Cl)c2)cc1-c1ccc(C(=O)Nc2ccncc2)cc1 [GSK1398460] | 1 |
| O=C(Nc1n[nH]c2nc(-c3ccccc3)ccc12)C1CC1 [SB-708999] | 0 |
| CCNC(=O)/C=C/c1n[nH]c2cc(Sc3ccccc3C(=O)NC)ccc12 | 3 |
| COc1ccc(C)c(Nc2ccnc(Nc3ccc(-c4cnc[nH]4)cc3)n2)c1.Cl [GW784041] | 9 |
| Cc1nn2c(=O)cc(N3CCO[C@H](C)C3)nc2n1Cc1cccc(Cl)c1Cl [GSK2373693] | 56 |
| c1ccc(Oc2ccc(Nc3ccnc4cc(-c5ccc(CN6CCCCC6)o5)ccc34)cc2)nc1 [GW567143] | 71 |
| COC(=O)Nc1nc2cc(Oc3ccc(NC(=O)Nc4cccc(SC)c4)cc3)ccc2[nH]1.Cl [GW697999] | 0 |
| CC(C)NCC(Cc1ccccc1)NC(=O)c1cc(Br)c(-c2ccnc3[nH]ccc23)s1.Cl.Cl (stereo not shown) [GSK1383281] | 6 |
| N#Cc1cnc2cc(-c3cnc(CNCCN4CCOCC4)s3)ccc2c1Nc1ccc(Oc2ccccc2)cc1 [GW664114] | 96.7 |
| Cc1cc(-c2c(-c3ccc(F)cc3)ncn2CCCN2CCOCC2)nc(N)n1 [SB-222517] | 7 |
| CN(C)CCNS(=O)(=O)c1ccc(-c2ccnc3[nH]ccc23)cc1 [GSK977620] | 0 |
| CN(c1ccc(NC(=O)Nc2cccc(Cl)c2)cc1)c1ccnc(N)n1.Cl [GW830707] | 7 |

| Compound | %Inh [%] |
| --- | --- |
| Cl.O=C(Nc1ccc(Oc2ccc3[nH]c(NC(=O)c4ccco4)nc3c2)cc1)Nc1cc(C(F)(F)F)ccc1F [GW683134] | 0 |
| Cl.Cl.NC(CNC(=O)c1cc(Br)c(-c2ccnc3[nH]ccc23)s1)c1ccccc1 (stereo not shown) [GSK1322949] | 0 |
| COc1ccc(C2=C(Nc3cccc(O)c3)C(=O)NC2=O)cc1 [SB-390766] | 15 |
| Nc1cccc(-c2ccc3c(N)n[nH]c3c2)c1 [GSK2193613] | 0 |
| Cl.Cl.NCC(NC(=O)c1cc(-c2cccnc2)c(-c2ccnc3[nH]ccc23)s1)c1ccccc1 (stereo not shown) [GSK1323434] | 0 |
| COc1ccc(NC(=O)c2ccoc2)cc1-c1ccc(C(=O)NCC2CC2)cc1 [GW810437] | 0 |
| CC(C)(C)c1ccc(C(=O)Nc2cn3cc(-n4ccnc4)ccc3n2)cc1 | 0 |
| Cc1ccc(Nc2ccnc(Nc3ccc(C)c(F)c3)n2)cc1O.Cl [GW582868] | 0 |
| Cc1ccc(NC(=O)c2cccc(N3CCCCC3)c2)cc1-c1ccc(C(=O)NCC2CC2)cc1 [GSK1917008] | 0 |
| COc1cccc(C2=C(Nc3cccc(O)c3)C(=O)NC2=O)c1 [SB-390771] | 100 |
| CSc1ccc(NC2=C(c3ccc(Cl)cc3)C(=O)NC2=O)cc1 [SB-317658] | 21 |
| Cc1cc(-c2ccnc(Nc3cccc(C#N)c3)n2)cc(C)c1O [GSK1440913] | 0 |
| O=C(Nc1n[nH]c2cc(-c3cccs3)ccc12)C1CC1 [SB-731284] | 13 |
| CCn1cnc2c(NCc3ccccc3)ncnc21 [SKF-96418] | 0 |
| Cn1cc(-c2ccc3c(c2)CCN3C(=O)Cc2cc(F)cc(F)c2F)c2c(N)ncnc21 [GSK2634140] | 0 |
| O=C(O)C(F)(F)F.O=c1[nH]ccc2nc(N[C@@H]3CCNC3)nc(Nc3ccc4c(c3)S(=O)(=O)CC4)c12 [GSK2181306] | 5 |
| COc1cccc(NC(=O)NCCNc2ccnc(Nc3ccc(F)cc3)n2)c1 [GSK1379879] | 0 |
| CN1CCN(Cc2ccc(NC(=O)Nc3ccc(N(C)c4ccnc(Nc5ccc(CS(C)(=O)=O)cc5)n4)cc3)cc2)CC1.Cl [GW827654] | 47 |
